# Cav32 inh: human Cav3.2 channel inhibition, primary screen; O95180; Cav3.2-expressing cells, Fluo-4 calcium fluorescence FDSS; active compounds read low; B-score at 10 µM; 100,000 tested, 4% active;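 active means single-dose well whose peak fluorescence ratio is a statistical outlier from its plate by either plate-standardised score or position-corrected B-score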
# PostGolgi yeast: growth inhibition of a yeast mutant, post-Golgi transport screen. post-Golgi transport phenotypic cell assay. inhibition, % at 10 µM. 98,000 tested, 0.9% active;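 further: yeast cells grown in 1536-well plates; yeast grown about 18 h at 30C before absorbance read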
# sEH inhibitor: blocks human soluble epoxide hydrolase activity; P34913; 91,000 tested, 0.34% active; AID 707; inhibition, % at 2 µM; recombinant human sEH enzymatic activity assay; in the data active means inhibition above about 80%
# PostGolgi ctrl: yeast control strain growth, post-Golgi counter-screen; efflux-deficient yeast background strain, growth absorbance A615, 16 h; inhibition, % at 10 µM; 98,000 tested, 5% active
# sEH act: activators of human soluble epoxide hydrolase. P34913. purified human sEH enzymatic activity, activator screen. activation, % at 2 µM. 91,000 tested, 0.04% active; in the data active means activation above about 37%
# The depositor's hits bear a star; . = no result shown. Shown are actives, neighbours in structure and some others; about 7.8% of the full set was active somewhere. Unless noted, no stated cut-off is given here; in the data, active means inhibition above about 30%; inactive means the rest.
SMILES,Cav32 inh,PostGolgi yeast,sEH inhibitor,PostGolgi ctrl,sEH act
COC(=O)c1ccc(CSc2ccc3nnc(-c4cccc(F)c4)n3n2)o1,1.17,-5.5,11.8,41.1*,-8.6
O=C(NC1CCCC1)C(c1ccncc1)N(Cc1ccccc1)C(=O)Cc1cccs1 (centres undefined),0.611,-10.3,4.7,11.2,-2.0
CCOC(=O)c1c(N)sc(C(O)(C(F)(F)F)C(F)(F)F)c1-c1ccc(Cl)cc1,-0.569,-1.1,9.4,71.8*,-7.6
Clc1ccc(Cn2c(-c3cccnc3Cl)nc3ccccc32)c(Cl)c1,-3.04,3.3,3.4,37.8*,-1.2
CCCC/C(O)=N\S(=O)(=O)c1ccc(N=NN(C)C)cc1,1.69,.,-19.2,.,19.2
O=C(CSc1nc(N2CCCCC2)nc(N2CCCCC2)n1)N1CCN(c2ccccc2)CC1,-8.79*,.,.,.,.
COc1ccccc1OCCn1cc(C(=O)c2ccco2)c2ccccc21,-3.54,35.2*,-3.9,25.2,3.3
CC(C)(C)n1nnnc1CN1CCC(NC(=O)NC2CCCCC2)CC1,0.922,14.3,96.8*,4.3,-96.7
COc1ccc(C2=CC3=C(Br)C(=O)C(C)(OC(=O)c4cnc5ccccc5n4)C(=O)C3=CO2)cc1 (centres undefined),0.0191,.,.,.,.
CCCc1nc(N2CCOCC2)c(C#N)c2c1CCCC2,-2.67,-1.1,5.7,38.9*,-4.4
O=C(CN(C(=O)Cn1nnc(-c2cccs2)n1)c1ccc2c(c1)OCCO2)NC1CCCCC1,-4.07*,-3.5,-7.3,7.8,5.4
O=S(=O)(CCSc1nc2ccccc2s1)c1nc2ccccc2s1,-0.958,8.1,-7.6,89.5*,9.1
CC(C)(C)c1cc(C(F)(F)F)nc(SCCCNC(=O)c2ccco2)n1,-4.63*,-2.0,-0.1,8.7,0.4
Cc1cc(Cl)ccc1OC(C)C(=O)Nc1ccc(S(=O)(=O)Nc2cnc3ccccc3n2)cc1 (centres undefined),-2.58,27.3,-9.4,35.2*,10.0
CCOC(=O)CSc1nc2sc3c(c2c(=O)n1C1CCCCC1)CCN(C)C3,0.43,.,7.8,.,-5.6
Cc1cc(Nc2ccccc2)nc(-c2ccccc2O)n1,.,17.1,-0.3,37.1*,0.3
O=C1c2ccccc2CCCC12N=NCC2c1cccc2ccccc12 (centres undefined),.,6.3,4.0,32.5*,-1.6
CCCCc1ccc(CC2S/C(=C(\C#N)C(=O)N3CCOCC3)N(c3ccccc3)C2=O)cc1 (centres undefined),-3.89*,-5.9,5.7,37.5*,-9.0
Cc1ccc(-c2c3c(nc4sc(C(N)=O)c(N)c24)CCC3)cc1,0.625,5.3,5.0,50.5*,-3.4
O=C(NNC(=O)c1ccccc1O)c1ccc(Cl)cc1,0.855,1.7,-1.2,2.9,2.3
COC(=O)c1ccc(CN2[C@H](C(=O)OC)C[C@@]3(O)[C@@H](O)[C@@H](O)[C@@H](O)C[C@@H]23)cc1,0.781,.,.,.,.
Cc1nnc(SCC(N)=O)n1CCc1ccccc1,0.481,.,-7.8,.,7.9
Cc1ccc2ccc(C3C(=O)c4ccccc4C3=O)nc2c1,-1.88,.,4.6,.,-4.4
Clc1ccc(Cn2nnc(-c3ccccc3)n2)cc1,-1.3,.,-5.0,.,5.0
COCCCNC(=O)C12CCC(C)(C(=O)C1)C2(C)C (centres undefined),1.06,-8.0,-7.1,7.4,6.3
SMILES,Cav32 inh,PostGolgi yeast,sEH inhibitor,PostGolgi ctrl,sEH act
CCC1=CC(c2ccccc2)n2ncnc2N1 (centres undefined),0.197,.,.,.,.
CCCC(=O)Nc1cc(C)c2c(=O)oc3ccccc3c2n1,-3.86*,.,.,.,.
CCc1ccc(NC(=O)Nc2ccc3c(c2)N(C)C(=O)CS3)cc1,-0.496,-5.8,91.4*,1.8,-91.3
C(=N\c1nc2ccccc2n1CCN1CCCCC1)/c1cccs1,0.209,-5.7,3.5,-5.6,-5.0
COc1ccc(C2=NN(C(=O)CSc3cn(C)c4ccccc34)C(c3ccc(OC)cc3)C2)cc1 (centres undefined),-2.06,-18.5,1.7,23.9,0.0
NC(=O)[C@H]1CC2(CC(c3cccc(NC(=O)[C@H]4CCC(=O)N4)c3)=NO2)CN1C(=O)c1cc([N+](=O)[O-])cc([N+](=O)[O-])c1 (some centres undefined),0.332,.,.,.,.
Cc1ccc(Nc2nc(N)nc(CN3CCN(c4ccccc4)CC3)n2)cc1Cl,-1.04,15.9,10.9,30.3*,-10.3
CC(C)CC(C(=O)NCC1CCCO1)N(C(=O)Cn1nnc(-c2ccc(F)cc2)n1)c1ccccc1F (centres undefined),-3.36*,0.2,-6.5,14.3,8.7
COc1cccc(N2CCN(C3CC(=O)N(c4ccc(Cl)c(Cl)c4)C3=O)CC2)c1 (centres undefined),-6.38*,-0.5,10.3,12.9,-11.9
CCNc1sc(C(=O)c2cccs2)c(N)c1-c1nc2ccccc2s1,-0.252,1.1,-2.9,36.3*,6.0
CCOC(=O)c1c(NC(=O)C2C3CCC(O3)C2C(=O)O)sc(C)c1-c1ccc(F)cc1 (centres undefined),.,-4.7,-11.7,8.0,11.8
COC(=O)c1nc2n(n1)C(c1cc(OC)ccc1OC)C(C(=O)OC1CCCCC1)=C(C)N2 (centres undefined),-4.83*,17.2,.,3.8,.
CCCc1ccc(Oc2cn[nH]c2-c2ccc(O)cc2O)cc1,-3.46,97.2*,-7.8,99.0*,9.3
CCCn1c(N)c(Sc2ccc(Cl)cc2)c(=O)n(CCC)c1=O,-0.916,0.2,9.3,1.8,-10.5
Cc1ccccc1Cn1ccc(NC(=O)c2cnn3c(C(F)(F)F)cc(-c4ccco4)nc23)n1,-3.23,-0.7,-1.3,32.7*,4.3
Cn1cccc1Cc1nnc(SCC(=O)NCc2ccc(F)cc2)n1-c1ccc(F)cc1,-4.1,.,.,.,.
CC1CCCN(S(=O)(=O)c2ccc(NC(=O)c3cccc(-n4cnnn4)c3)cc2)C1 (centres undefined),-2.79,11.3,95.8*,5.3,-95.7
Cc1ccc(-n2c(C)cc(C(=O)OCC(=O)N(CC(C)C)C3CCS(=O)(=O)C3)c2C)cc1 (centres undefined),-8.17*,0.0,.,-6.9,.
Cn1c(=O)oc2cc(S(=O)(=O)NC(Cc3ccccc3)C(=O)N3CCCCC3)ccc21 (centres undefined),-0.493,1.4,0.3,5.3,-1.3
O=C(C1CCCO1)N1CCN(c2c3c(nc4cc(-c5ccc(F)cc5)nn24)CCC3)CC1 (centres undefined),0.0797,-1.9,-5.1,19.1,1.8
CC1C/C(=N/NC(=O)c2cccc(F)c2)c2ccc(O)cc2C1 (centres undefined),0.492,-1.7,25.1,4.9,-25.0
CCn1nccc1C(=O)Nc1cc(Cl)cc(Cl)c1,-3.76*,.,8.4,.,-9.6
CS(=O)(=O)N(CCC(=O)O)Cc1ccccc1,0.54,9.2,3.5,26.0,-3.5
CCOC(=O)CSc1nc2c(sc(=S)n2Cc2ccco2)c(=O)n1-c1ccccc1,-3.87*,-1.5,.,5.1,.
CCN(CC)c1ccc(NC(=O)COc2ccc(C)cc2)cc1,0.686,.,.,.,.
CCN(CC)C(=O)C1CCN(Cc2ccc(Br)cc2)CC1,0.176,60.9*,-1.7,6.2,1.3
CC(/C=N/NC(=O)c1ccc(Br)cc1)=C\c1ccccc1,-0.0115,-7.9,18.4,-4.5,-15.8
Cc1c(NC(=O)C(C)OC(=O)[C@@H](NC(=O)c2ccccc2)C(C)C)c(=O)n(-c2ccccc2)n1C (some centres undefined),1.26,-4.2,.,30.6*,.
CC(=O)Nc1sc2c(c1C(c1cccs1)N1CCOCC1)CCCC2 (centres undefined),-2.66,3.3,11.0,42.1*,-12.7
